Screens from PubChem BioAssay.
Many of the other results were omitted from the sample, so hits are more common in it than they were.
Methyltransferases – Primary Screen for Target Class Profiling of Small Molecule Inhibitors of Methyltransferases | purified enzyme, MTase-Glo SAH luminescence; stronger effect = lower value | AID 1745853, 2022 | hit rate 3.9% among 25,000 | calls only at 40 µM; call rule not given here
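Each enzyme was assayed with SAM and its substrate. SAH formation detected by MTase-Glo luminescence; single-point 40 uM screen[…].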
Numbers without * were called inactive; i = inactive; + = active, no number; ! = not confirmed by another sample. % is scaled to controls: 0 for no effect and ±100 for the full control effect.

SMILES | Methyltransferases
Cc1nn2c(c1-c1cccnc1N1CCOCC1)N(C(=O)c1cc3ccccc3n1C)CCC2 | i
CN(C(=O)CN1CCCn2nc(C(=O)NCc3ccc(Cl)cc3)cc2C1=O)c1ccccc1 | i
COc1ccc(N2C(=O)c3cc4ccccc4n3CC2(C)C(=O)NC2CCCC2)cc1OC (stereo not drawn) | i
COc1ccc(-c2oc3ccc(C)cc3c(=O)c2O)cc1OC | +
O=[N+]([O-])c1ccc(CNc2nc(NCc3cccc(C(F)(F)F)c3)nc3nc[nH]c23)cc1 | +!
Cc1cccc(NC(=O)c2cc3n(n2)CC(C)(C(=O)NCc2ccc(F)cc2)N(C)C3=O)c1C (stereo not drawn) | i
O=c1[nH]c2ccc(S(=O)(=O)N3CCc4ccccc4C3)cc2[nH]1 | i
CN1CCc2cc(NC(=O)Nc3cccnc3)ccc21 | i
CC(C)N1C(=O)c2cc3occc3n2CC1(C)C(=O)NC1CCCCCCC1 (stereo not drawn) | i
COc1cccc(C(=O)Cn2nc3n(CCc4ccccc4)c(=O)c4ccccc4n3c2=O)c1 | i
Cc1noc(C)c1-c1cc2c(cc(C)n2C)c(N2CCN(c3ccccn3)CC2)n1 | i
O=C(O)C1(Cc2cccc(Nc3nccs3)n2)CCC(Oc2cccc(Cl)c2F)CC1 (stereo not drawn) | +!
COC(=O)c1ncn2c1C(=O)N(c1ccc(OC)c(OC)c1)C(C)(C(=O)NCc1ccccc1)C2 (stereo not drawn) | i
O=C(NCc1ccccc1F)c1ccc2c(=O)nc3c(-c4cccc(F)c4)n[nH]n3c2c1 | i
COc1cc2c(Nc3cc(F)c(Cl)c(Cl)c3)ncnc2cc1OCC1CCCN(C)CCC1 | +
Clc1ccc(C(c2ccc(Cl)cc2)n2cc[n+](CC(OCc3ccc(Cl)cc3Cl)c3ccc(Cl)cc3Cl)c2)cc1 (stereo not drawn) | +
CC1(C(=O)NC2CCCCC2)Cn2c(ccc2-c2ccco2)C(=O)N1Cc1cccnc1 (stereo not drawn) | i
CN1C(=O)c2cc(C(=O)NCCc3c[nH]c4ccccc34)nn2CC1(C)C(=O)NC1CCCCC1 (stereo not drawn) | i
O=C1c2cc(N3CCOCC3)nc(-c3cccc(CO)c3)c2CN1c1ccccc1 | i
O=C1Nc2ccc(I)cc2/C1=C/c1cc(Br)c(O)c(Br)c1 | +
COc1ccc(-c2cc3n(n2)CC(C)(C(=O)NC2CCCCC2)N(CCC(C)C)C3=O)cc1 (stereo not drawn) | i
CC(C)C1c2cccn2CCN1C(=O)Nc1ccccc1C(F)(F)F (stereo not drawn) | i
CCC(Cc1ccccc1)NC(=O)Cn1c(=O)oc2cc(S(=O)(=O)NCc3ccccc3)ccc21 (stereo not drawn) | i
C=CC(=O)Nc1ccc2ncnc(Nc3cccc(Br)c3)c2c1 | +
CC(NS(=O)(=O)c1ccc2[nH]c(=O)[nH]c2c1)c1ccccc1 (stereo not drawn) | i
SMILES | Methyltransferases
N[C@@H](Cc1c[nH]c2ccccc12)C(=O)O | i
C=Cc1ccc(Cn2nc3n(C)c(=O)c4ccc(C(=O)NC5CCCC5)cc4n3c2=O)cc1 | i
CCOc1ccc(CCNC(=O)c2cc3n(n2)CC(C)(C(=O)NCc2ccccc2)N(C)C3=O)cc1 (stereo not drawn) | i
COc1cc(O)cc(/C=C/c2ccc(O[C@@H]3O[C@H](CO)[C@@H](O)[C@H](O)[C@H]3O)cc2)c1 | i
Cc1cc(C)cc(NC(=O)Cn2nc3n(CC(C)C)c(=O)c4ccccc4n3c2=O)c1 | i
CC(CCc1ccc(O)cc1)NCCc1ccc(O)c(O)c1 (stereo not drawn) | i
O=S1(=O)CCN(Cc2cc(NCC3CCOCC3)c3[nH]c(-c4ccccc4)cc3c2)CC1 | +
c1ccc2c(Nc3nnc(-c4ccncc4)s3)cccc2c1 | i
Cc1ccc(Cn2c(=O)c3ccccc3n3c(CCC(=O)NCCC4=CCCCC4)nnc23)cc1 | i
COC(=O)C(Cc1c[nH]c2ccccc12)NC(=O)c1ccc(Br)cc1 (stereo not drawn) | i
CN1CCN(C2CCC(n3cc(-c4ccc(Oc5ccccc5)cc4)c4c(N)ncnc43)CC2)CC1 (stereo not drawn) | +
COc1ccc(-c2cnc3[nH]cc(CC(=O)N4CCNC(=O)C4)c3c2)cc1 | i
COc1ccc(C2=NOC(C(=O)N3CCN(c4ccc(F)cc4)CC3)C2)cc1 (stereo not drawn) | i
COCc1nc(-c2ccc(OC3CN(C(=O)NCc4ccc(OC)cc4)C3)cc2)no1 | i
COc1cccc(-c2ccc(NC(=O)C3=C(C(=O)O)CCC3)c(F)c2)c1 | i
Cc1cc2c(cc3n2CC(C)(C(=O)NC2CCCCCC2)N(Cc2ccccc2Cl)C3=O)o1 (stereo not drawn) | i
COC(=O)c1cc2n(n1)CC(C)(C(=O)NC1CCCCCC1)N(Cc1cccc(OC)c1OC)C2=O (stereo not drawn) | i
COc1cccc(NC(=O)C2(C)CCc3cnc(NCc4ccccc4)nc32)c1 (stereo not drawn) | i
Cc1ccc(C)c(N2CCN(CCCNC(=O)CCc3nnc4n(CC(C)C)c(=O)c5ccccc5n34)CC2)c1 | i
CC1CCN(S(=O)(=O)c2ccc3c(ccn3CC(=O)NCc3ccco3)c2)CC1 | i
COc1ccc(CN2C(=O)c3cc4sccc4n3CC2(C)C(=O)NC2CCCCC2)cc1OC (stereo not drawn) | i
COCCCNC(=O)C1(C)Cn2nc(-c3ccccc3)cc2C(=O)N1Cc1cc(OC)ccc1OC (stereo not drawn) | i
CCOC(=O)c1cc2n(n1)CC(C)(C(=O)NC1CCCC1)N(c1ccc(OC)cc1)C2=O (stereo not drawn) | i
N#C/C(=C\c1ccc(O)c(O)c1)C(=O)Nc1ccccc1 | i
COC(=O)c1cc2n(n1)CC(C)(C(=O)NC1CCCC1)N(c1ccccc1C)C2=O (stereo not drawn) | i
SMILES | Methyltransferases
COc1ccc(-c2n[nH]n3c2nc(=O)c2ccc(C(=O)NCc4ccc(OC)cc4OC)cc23)cc1 | i
Cc1ccc(Cn2nc3n(CC(C)C)c(=O)c4ccc(C(=O)NC5CCCC5)cc4n3c2=O)cc1 | i
COc1cccc(-c2ccc(NC(=O)C3CCCN3C(=O)CNC(C)=O)cc2)c1 (stereo not drawn) | i
Cc1cccc(-c2n[nH]n3c2nc(=O)c2ccc(C(=O)N4CCN(c5ccccc5)CC4)cc23)c1 | i
O=C(c1ccccc1)N1CCCC2(CC(c3ccccc3)=NO2)C1 (stereo not drawn) | i
CC(=O)N1CCN(NC(=O)c2ccc(F)cc2)CC1 | i
CCOc1ccc(CNC(=O)c2cc3n(n2)CC(C)(C(=O)NCc2ccc(C)cc2)N(C)C3=O)cc1OC (stereo not drawn) | i
Cc1ccccc1CN1C(=O)c2cc3sccc3n2CC1(C)C(=O)NC1CCCCC1C (stereo not drawn) | i
CCOc1cc(OCC)c2c(-c3ccccc3)cc(=O)oc2c1 | +
CCOc1cc(CNC(=O)c2cc3n(n2)CC(C)(C(=O)NCc2ccccc2)N(C)C3=O)ccc1OC (stereo not drawn) | i
CCCN1C(=O)c2c(C(=O)NCc3ccc(OC(C)C)cc3)ncn2CC1(C)C(=O)NCCC(C)C (stereo not drawn) | i
